# Where “and” joins values, the source holds several entries; their conditions need not be identical. Equal entries are not always repeated. In all, about 5,500 compounds went through this assay and about 2,000 (36%) were called active. Not shown: some 18% with an inconclusive outcome. Rule as the data show it: active = normalized growth mostly below about 0.91 (no sharp cut-off); inconclusive = no clear call, values can overlap the other calls; inactive = mostly above about 0.92. This is one part of the list. A structure can be active in one record and inactive in another.
# Experiment: chemical genetic growth profiling, strain panel (AID 1159580);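 also: tested at 20 µM; growth read once vehicle control cultures reached saturation at 30 °C; 1 = growth at the plate median or of vehicle wells; lower values mean less growth of the strain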
# Conditions: growth OD
smiles,measurement,setting,value
CN1CCN(CCCN2c3ccccc3Sc3ccc(Cl)cc32)CC1,normalized growth,"S. cerevisiae deletion strains, locus YKL009W, strain mrt4, stronger effect = lower value",0.936 (inactive)
same,normalized growth,"S. cerevisiae deletion strains, locus YKL068W, stronger effect = lower value",0.989 (inactive)
same,normalized growth,"S. cerevisiae deletion strains, locus YKL085W, strain MDH1 (second series), stronger effect = lower value",0.979 (inactive)
same,normalized growth,"S. cerevisiae deletion strains, locus YKL085W, strain MDH1, stronger effect = lower value",0.979 (inactive)
same,normalized growth,"S. cerevisiae deletion strains, locus YKL160W, strain elf1, stronger effect = lower value",0.974 (inactive)
same,normalized growth,"S. cerevisiae deletion strains, locus YKL190W, strain CNB1, stronger effect = lower value",0.124 (active)
same,normalized growth,"S. cerevisiae deletion strains, locus YKR001C, strain vps1, stronger effect = lower value",0.0709 (active)
same,normalized growth,"S. cerevisiae deletion strains, locus YKR026C, strain gcn3, stronger effect = lower value",0.976 (inactive)
same,normalized growth,"S. cerevisiae deletion strains, locus YKR091W, strain srl3, stronger effect = lower value",0.982 (inactive)
same,normalized growth,"S. cerevisiae deletion strains, locus YLL001W, strain dnm1, stronger effect = lower value",0.959 (inactive)
same,normalized growth,"S. cerevisiae deletion strains, locus YLL026W, stronger effect = lower value",0.898 (active)
same,normalized growth,"S. cerevisiae deletion strains, locus YLL041C, strain sdh2, stronger effect = lower value",0.943 (inactive)
same,normalized growth,"S. cerevisiae deletion strains, locus YLR027C, strain aat2, stronger effect = lower value",0.843 (active)
same,normalized growth,"S. cerevisiae deletion strains, locus YLR039C, strain RIC1, stronger effect = lower value",1.18 (inactive)
same,normalized growth,"S. cerevisiae deletion strains, locus YLR058C, strain SHM2, stronger effect = lower value",0.963 (inactive)
same,normalized growth,"S. cerevisiae deletion strains, locus YLR102C, strain apc9, stronger effect = lower value",1.01 (inactive)
same,normalized growth,"S. cerevisiae deletion strains, locus YLR113W, strain HOG1, stronger effect = lower value",0.966 (inactive)
same,normalized growth,"S. cerevisiae deletion strains, locus YLR221C, strain rsa3, stronger effect = lower value",0.885 (active)
same,normalized growth,"S. cerevisiae deletion strains, locus YLR258W, strain gsy2, stronger effect = lower value",0.943 (inactive)
same,normalized growth,"S. cerevisiae deletion strains, locus YLR262C, strain YPT6 (second series), stronger effect = lower value",1.06 (inactive)
same,normalized growth,"S. cerevisiae deletion strains, locus YLR262C, strain YPT6, stronger effect = lower value",0.689 (inactive)
same,normalized growth,"S. cerevisiae deletion strains, locus YLR268W, strain sec22, stronger effect = lower value",0.935 (inactive)
same,normalized growth,"S. cerevisiae deletion strains, locus YLR320W, strain mms22, stronger effect = lower value",0.866 (active)
same,normalized growth,"S. cerevisiae deletion strains, locus YLR330W, strain CHS5, stronger effect = lower value",0.892 (active)
same,normalized growth,"S. cerevisiae deletion strains, locus YLR342W, strain FKS1 (second series), stronger effect = lower value",0.405 (active)
same,normalized growth,"S. cerevisiae deletion strains, locus YLR342W, strain FKS1, stronger effect = lower value",0.523 (active)
same,normalized growth,"S. cerevisiae deletion strains, locus YLR357W, strain rsc2, stronger effect = lower value",0.914 (inactive)
same,normalized growth,"S. cerevisiae deletion strains, locus YLR370C, strain arc18, stronger effect = lower value",0.953 (inactive)
same,normalized growth,"S. cerevisiae deletion strains, locus YLR371W, strain rom2, stronger effect = lower value",1.01 (inactive)
same,normalized growth,"S. cerevisiae deletion strains, locus YLR384C, strain iki3, stronger effect = lower value",0.987 (inactive)
same,normalized growth,"S. cerevisiae deletion strains, locus YLR418C, strain cdc73, stronger effect = lower value",0.25 (active)
same,normalized growth,"S. cerevisiae deletion strains, locus YML016C, strain PPZ1, stronger effect = lower value",0.986 (inactive)
same,normalized growth,"S. cerevisiae deletion strains, locus YML032C, strain rad52, stronger effect = lower value",0.909 (inactive)
same,normalized growth,"S. cerevisiae deletion strains, locus YML120C, strain ndi1, stronger effect = lower value",0.823 (active)
same,normalized growth,"S. cerevisiae deletion strains, locus YML124C, strain tub3, stronger effect = lower value",0.997 (inactive)
same,normalized growth,"S. cerevisiae deletion strains, locus YMR058W, strain fet3, stronger effect = lower value",0.742 (active)
same,normalized growth,"S. cerevisiae deletion strains, locus YMR078C, strain ctf18, stronger effect = lower value",1 (inactive)
same,normalized growth,"S. cerevisiae deletion strains, locus YMR125W, strain sto1, stronger effect = lower value",0.869 (active)
same,normalized growth,"S. cerevisiae deletion strains, locus YMR129W, stronger effect = lower value",0.966 (inactive)
same,normalized growth,"S. cerevisiae deletion strains, locus YMR205C, strain PFK2, stronger effect = lower value",0.943 (inactive)
same,normalized growth,"S. cerevisiae deletion strains, locus YMR223W, strain ubp8, stronger effect = lower value",0.784 (active)
same,normalized growth,"S. cerevisiae deletion strains, locus YMR231W, strain pep5, stronger effect = lower value",0.0744 (active)
same,normalized growth,"S. cerevisiae deletion strains, locus YMR263W, strain SAP30, stronger effect = lower value",0.717 (active)
same,normalized growth,"S. cerevisiae deletion strains, locus YMR307W, strain GAS1, stronger effect = lower value",0.151 (active) and 1.03 (inactive)
same,normalized growth,"S. cerevisiae deletion strains, locus YNL067W, strain RPL9B, stronger effect = lower value",0.724 (active)
same,normalized growth,"S. cerevisiae deletion strains, locus YNL071W, strain lat1, stronger effect = lower value",0.918 (inactive)
same,normalized growth,"S. cerevisiae deletion strains, locus YNL128W, strain TEP1, stronger effect = lower value",0.0843 (active) and 0.921 (inactive)
same,normalized growth,"S. cerevisiae deletion strains, locus YNL153C, strain GIM3, stronger effect = lower value",0.512 (active) and 0.943 (inactive)
same,normalized growth,"S. cerevisiae deletion strains, locus YNL175C, strain NOP13, stronger effect = lower value",0.983 (inactive)
same,normalized growth,"S. cerevisiae deletion strains, locus YNL183C, strain NPR1, stronger effect = lower value",0.987 (inactive)
same,normalized growth,"S. cerevisiae deletion strains, locus YNL197C, strain WHI3, stronger effect = lower value",0.975 (inactive)
same,normalized growth,"S. cerevisiae deletion strains, locus YNL209W, strain ssb2, stronger effect = lower value",0.652 (active)
same,normalized growth,"S. cerevisiae deletion strains, locus YNL224C, strain SQS1, stronger effect = lower value",1 (inactive)
same,normalized growth,"S. cerevisiae deletion strains, locus YNL233W, strain BNI4, stronger effect = lower value",0.635 (active)
same,normalized growth,"S. cerevisiae deletion strains, locus YNL248C, strain rpa49, stronger effect = lower value",0.913 (inactive)
same,normalized growth,"S. cerevisiae deletion strains, locus YNL250W, strain rad50, stronger effect = lower value",0.983 (inactive)
same,normalized growth,"S. cerevisiae deletion strains, locus YNL271C, strain bni1, stronger effect = lower value",0.994 (inactive)
same,normalized growth,"S. cerevisiae deletion strains, locus YNL298W, strain CLA4, stronger effect = lower value",0.937 (inactive)
same,normalized growth,"S. cerevisiae deletion strains, locus YNL307C, strain MCK1, stronger effect = lower value",0.777 (active)
same,normalized growth,"S. cerevisiae deletion strains, locus YNL322C, strain KRE1 (second series), stronger effect = lower value",0.995 (inactive)
same,normalized growth,"S. cerevisiae deletion strains, locus YNL322C, strain KRE1, stronger effect = lower value",0.0727 (active)
same,normalized growth,"S. cerevisiae deletion strains, locus YNR049C, strain mso1, stronger effect = lower value",0.986 (inactive)
same,normalized growth,"S. cerevisiae deletion strains, locus YNR052C, strain pop2, stronger effect = lower value",0.732 (active)
same,normalized growth,"S. cerevisiae deletion strains, locus YOL006C, strain TOP1, stronger effect = lower value",0.427 (active)
same,normalized growth,"S. cerevisiae deletion strains, locus YOL012C, strain htz1",0.226 (inactive)
same,normalized growth,"S. cerevisiae deletion strains, locus YOL147C, strain pex11, stronger effect = lower value",0.938 (inactive)
same,normalized growth,"S. cerevisiae deletion strains, locus YOR001W, strain rrp6, stronger effect = lower value",0.864 (active)
same,normalized growth,"S. cerevisiae deletion strains, locus YOR061W, strain CKA2, stronger effect = lower value",0.913 (inactive)
same,normalized growth,"S. cerevisiae deletion strains, locus YOR069W, strain VPS5, stronger effect = lower value",0.996 (inactive)
same,normalized growth,"S. cerevisiae deletion strains, locus YOR070C, strain gyp1, stronger effect = lower value",0.347 (active)
same,normalized growth,"S. cerevisiae deletion strains, locus YOR080W, strain dia2, stronger effect = lower value",1 (inactive)
same,normalized growth,"S. cerevisiae deletion strains, locus YOR083W, strain WHI5 (second series), stronger effect = lower value",0.652 (active)
same,normalized growth,"S. cerevisiae deletion strains, locus YOR083W, strain WHI5, stronger effect = lower value",0.669 (active)
same,normalized growth,"S. cerevisiae deletion strains, locus YOR106W, strain vam3, stronger effect = lower value",0.161 (active)
same,normalized growth,"S. cerevisiae deletion strains, locus YOR136W, strain idh2, stronger effect = lower value",0.925 (inactive)
same,normalized growth,"S. cerevisiae deletion strains, locus YOR144C, strain elg1, stronger effect = lower value",1 (inactive)
same,normalized growth,"S. cerevisiae deletion strains, locus YOR184W, strain ser1, stronger effect = lower value",0.248 (active)
same,normalized growth,"S. cerevisiae deletion strains, locus YOR231W, strain MKK1, stronger effect = lower value",0.968 (inactive)
same,normalized growth,"S. cerevisiae deletion strains, locus YOR265W, strain rbl2, stronger effect = lower value",0.91 (active)
same,normalized growth,"S. cerevisiae deletion strains, locus YOR270C, strain vph1, stronger effect = lower value",0.673 (active)
same,normalized growth,"S. cerevisiae deletion strains, locus YOR290C, strain snf2, stronger effect = lower value",0.913 (inactive)
same,normalized growth,"S. cerevisiae deletion strains, locus YOR316C, strain cot1, stronger effect = lower value",1.01 (inactive)
same,normalized growth,"S. cerevisiae deletion strains, locus YPL051W, strain arl3, stronger effect = lower value",0.778 (active)
same,normalized growth,"S. cerevisiae deletion strains, locus YPL055C, strain LGE1, stronger effect = lower value",0.101 (active) and 1.03 (inactive)
same,normalized growth,"S. cerevisiae deletion strains, locus YPL078C, strain atp4, stronger effect = lower value",0.92 (inactive)
same,normalized growth,"S. cerevisiae deletion strains, locus YPL106C, strain sse1, stronger effect = lower value",0.999 (inactive)
same,normalized growth,"S. cerevisiae deletion strains, locus YPL240C, strain hsp82, stronger effect = lower value",0.983 (inactive)
same,normalized growth,"S. cerevisiae deletion strains, locus YPL241C, strain CIN2, stronger effect = lower value",0.484 (active)
same,normalized growth,"S. cerevisiae deletion strains, locus YPL256C, strain CLN2, stronger effect = lower value",0.978 (inactive)
same,normalized growth,"S. cerevisiae deletion strains, locus YPR119W, strain clb2, stronger effect = lower value",1.01 (inactive)
same,normalized growth,"S. cerevisiae deletion strains, locus YPR141C, strain kar3, stronger effect = lower value",0.999 (inactive)
same,normalized growth,"S. cerevisiae deletion strains, locus YPR163C, strain tif3, stronger effect = lower value",0.148 (active)
same,normalized growth,"S. cerevisiae deletion strains, locus YPR167C, strain met16, stronger effect = lower value",0.979 (inactive)
same,normalized growth,"S. cerevisiae deletion strains, strain wtn01, stronger effect = lower value",0.355 (active)
same,normalized growth,"S. cerevisiae strains, strain wild type, stronger effect = lower value",0.0575 (active)

# Source: PubChem BioAssay AID1159580 (chemical genetic matrix, 2015)
